JMJD2A Tudor = JMJD2A Tudor domain (human) inhibition; AlphaScreen JMJD2A-Tudor / H3K4me3 peptide binding; Potency, µM (series often up to 114 µM), without a hit: at the top dose activity change, negative = inhibition, hits mostly inhibitors; actives 4.4% (n = 390,000); AID 504339; further: on the % scale 0 is the no-effect control and ±100 the full control effect; nearly all actives have a fitted effect of over 50% in size
HP1b chromo inh = inhibitors of HP1-beta chromodomain binding to methylated histone tails | AlphaScreen HP1-beta / biotin-H3K9me3 peptide binding | Potency, µM (titrated, usually from 114 µM), inactives show at the highest dose activity change, negative = inhibition, actives largely listed as inhibitors | actives 0.56% (n = 390,000); further: nearly all actives have a fitted effect of over 70% in size
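HP1-beta protein (50 nM final) preincubated 30 min at room temperature with biotinylated H3(1-18)K9me3 peptide (50 nM) in PBS pH 7.4, 0.01% Tween-20, then compound added for 30 min. AlphaScreen streptavidin donor/nickel chelate acceptor beads (10 ug/mL final), 30 min dark, luminescence read.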
BAZ2B inh = BAZ2B (human) inhibition. Q9UIF8. AlphaScreen BAZ2B-H3K14Ac peptide displacement. Potency, µM (doses to about 114 µM), without a hit: at the highest dose activity change, negative = inhibition, most hits filed as inhibitors. actives 4.4% (n = 360,000); further: on the % scale 0 is the no-effect control and ±100 the full control effect; nearly all actives have a fitted effect of over 60% in size
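In this displacement format the biotinylated H3(5-23) peptide acetylated at Lys14 serves as ligand at 50 nM, with BAZ2B at 50 nM in PBS pH 7.4 containing 0.01% Tween-20. Donor and acceptor beads are 10 ug/mL final.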
Sfp PPTase inh = inhibitors of Bacillus subtilis Sfp phosphopantetheinyl transferase. Q9F4F7. Biochemical Sfp PPTase activity, qHTS. Potency, µM, inactives show largest response in the series, negative = inhibition, most hits filed as inhibitors. actives 3.5% (n = 310,000). AID 1490;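 further: the enzyme is Sfp with the accession as filed and its product quenches rhodamine fluorescence; 0% = enzyme reaction without inhibitor and -100% = no enzyme wells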
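Compounds were incubated with enzyme (final 15 nM) for 15 min at room temperature before substrate addition started the reaction. Fluorescence at 525 nm excitation, 598 nm emission was recorded immediately and after 30 minutes.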
L3MBTL1 inh = L3MBTL1 (human) inhibition | Q9Y468 | AlphaScreen L3MBTL1–H3K9me1 peptide binding | Potency, µM (doses to about 57.1 µM), for inactives: at the highest dose activity, negative = inhibition, hits mostly inhibitors | actives 0.66% (n = 230,000); further: on the % scale 0 is the no-effect control and ±100 the full control effect; nearly all actives have a fitted effect of over 60% in size
Target sequence (Q9Y468 whole entry, looked up): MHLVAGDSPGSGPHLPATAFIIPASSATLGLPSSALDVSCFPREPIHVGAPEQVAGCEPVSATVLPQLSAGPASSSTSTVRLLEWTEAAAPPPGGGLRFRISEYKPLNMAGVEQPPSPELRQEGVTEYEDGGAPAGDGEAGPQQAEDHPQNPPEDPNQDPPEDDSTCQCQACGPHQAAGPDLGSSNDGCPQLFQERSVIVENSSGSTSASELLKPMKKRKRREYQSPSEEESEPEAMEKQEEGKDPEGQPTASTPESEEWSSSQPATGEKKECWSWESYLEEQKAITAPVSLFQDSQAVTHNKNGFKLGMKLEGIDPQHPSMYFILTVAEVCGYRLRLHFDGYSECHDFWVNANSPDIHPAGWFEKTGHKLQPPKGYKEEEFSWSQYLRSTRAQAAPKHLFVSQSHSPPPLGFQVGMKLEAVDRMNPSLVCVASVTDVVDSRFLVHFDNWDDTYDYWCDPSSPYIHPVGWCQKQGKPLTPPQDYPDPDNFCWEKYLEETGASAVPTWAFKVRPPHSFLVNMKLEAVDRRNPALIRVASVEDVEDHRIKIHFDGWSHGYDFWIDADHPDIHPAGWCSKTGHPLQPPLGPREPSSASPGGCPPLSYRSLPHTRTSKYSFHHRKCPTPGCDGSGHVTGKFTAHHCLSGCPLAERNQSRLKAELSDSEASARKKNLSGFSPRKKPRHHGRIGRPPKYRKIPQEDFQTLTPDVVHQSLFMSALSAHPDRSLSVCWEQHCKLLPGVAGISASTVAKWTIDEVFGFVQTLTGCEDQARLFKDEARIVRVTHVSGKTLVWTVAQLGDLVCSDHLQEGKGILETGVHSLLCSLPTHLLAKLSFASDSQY
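AlphaScreen assay: L3MBTL1 (50 nM final) was preincubated 30 min at room temperature with biotinylated H3(1-15)K9me1 peptide (75 nM final), then 30 min with library compounds; streptavidin donor and nickel chelate acceptor beads (10 ug/mL final) added, 30 min dark.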
G9a inh = blocks human histone lysine methyltransferase G9a; actives 8.8% (n = 350,000); Potency, µM (highest dose often 102 µM), without a hit: at the top dose activity, negative = inhibition, actives largely listed as inhibitors; G9a H3K9 monomethylation, AlphaScreen, 2 h; further: on the % scale 0 is the no-effect control and ±100 the full control effect; nearly all actives have a fitted effect of over 75% in size
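Compounds were preincubated with 20 nM G9a for 15 min, after which biotinylated H3K9 peptide (500 nM) and SAM (20 uM) started a 2 h room-temperature reaction. Monomethylated product was quantified by antibody-based AlphaScreen chemiluminescence.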
Starred values were filed as active, the others as inactive; ? = inconclusive; . = no result shown; [ ] = dose if it differs, or a comment. Hits are enriched below; roughly 12% of the tested compounds scored in any of these assays. The call rests on the fitted dose curve; in most records, active means well fitted curve in the direction sought with a large enough effect; inconclusive means small, poorly fitted or top-dose-only effect, or another doubt; inactive means no such curve, though single readings can be large; an effect the other way counts as inactive or inconclusive. Potency means the concentration at half of the fitted maximal effect.

SMILES	JMJD2A Tudor	HP1b chromo inh	BAZ2B inh	Sfp PPTase inh	L3MBTL1 inh	G9a inh
CCOc1ccc(C=NNc2ccc(S(=O)(=O)Nc3ccccc3C(=O)O)cc2[N+](=O)[O-])cc1OC	20µM*	?	.	.	?	.
CCOC(=O)Cc1csc(NC(=O)c2csc3c2CCCC3)n1	1.3%	13.2%	1.1%	-17.0%	-3.1%	35.5µM*
C=C(C)C(O)/C=C/c1ccccc1OC (stereo unspecified)	.	.	.	18.3%	.	.
Cc1ccc2c(COC(=O)c3n[nH]c4ccccc34)cc(=O)oc2c1	-8.7%	14.2%	-4.0%	8.5%	4.8%	?
COc1ccc(C)cc1NC(=O)Cn1c(=O)ccc2cc(S(=O)(=O)N3CCC(C)CC3)ccc21	-32.3%	10.2%[57 µM]	0.0%	.	.	0.9%[59 µM]
Cc1nc(NC2CCCCC2)c2nc(-c3ccccc3)n(CCN3CCCC3)c2n1	.	.	.	-0.5%	.	.
Cc1ccc(-n2nc(C(=O)N3CCN(c4cc(Cl)ccc4C)CC3)c3c4ccccc4n(C)c3c2=O)cc1	-7.0%	25.8%	.	.	.	5.2%[59 µM]
Cc1ccc(OCc2ccc(C(=O)N3CCCC3)o2)c([N+](=O)[O-])c1	-15.8%	8.0%	-16.9%	7.9%	.	?
Nc1ccc(N2CCN(CCCCN3C(=O)C4CCCN4C3=O)CC2)cc1 (stereo unspecified)	?	-28.2%	?	-8.5%	-0.5%	10µM*
FC(F)(F)c1ccc(Cl)c(-n2c(-c3cc(C4CC4)[nH]n3)n[nH]c2=S)c1	?	13.1%	-20.2%	-21.8%	-2.5%	8.91µM*
Cc1ccc(C)n1-c1ccc(N2CCOCC2)c([N+](=O)[O-])c1	?	-18.1%	?	-5.1%	30.4%	.
O=[N+]([O-])c1cccc2c(S(=O)(=O)N3CCOCC3)cccc12	-34.7%	-0.5%	?	-4.1%	-15.2%	.
CN1CCCCc2c1nc1c(c2N)CCCC1	1.78µM*	?	?	-13.7%	0.4%	?
CC(=O)N1CCN(c2ccc(NCc3ccco3)cc2)CC1	-17.1%	31.7%	?	.	-8.1%	8.7%[0.501 µM]
O=C(NCc1ccco1)c1cnccn1	-20.5%	24.4%	-16.3%	39.8µM*	-30.4%	30.8%[59 µM]
Cc1ccc(-c2cnc3n2CCCCC3)cc1	-26.1%	16.2%	-11.9%	30.3%	-9.4%	-0.9%
COc1cccc(CNc2nn[nH]n2)c1OC	9.1%	23.8%	2.8%	-8.6%	8.2%	1.2%[59 µM]
C=CCN1C(=O)/C(=C2/Sc3ccccc3N2CC)SC1=S	-8.3%	35.4%	9.4%	6.5%	7.9%	1.2%
CN(Cc1ccc2ccccc2c1)C(=O)c1ccc(C(F)(F)F)cc1	39.7%	32.3%	36.7%	7.3%	.	55.1%
S=c1[nH]nc(Cn2nnc3ccccc32)n1-c1ccc(Cl)cc1	-6.0%	48.8%	-6.8%	-9.9%	5.8%	11.2µM*
COc1ccc(N2CCN(c3nccs3)CC2)cc1	?	-9.6%	-37.5%	8.1%	.	50.1µM*
CCOC(=O)C(Cc1ccccc1)C(=O)Nc1ccc(NC(=O)C(Cc2ccccc2)C(=O)OCC)cc1 (stereo unspecified)	-1.0%	36.8%	-2.8%	-5.5%	-3.4%	-33.0%[59 µM]
COc1ccc(NC(=O)CCc2nnc3n(C)c(=O)c4sccc4n23)cc1	7.8%	3.7%	1.3%	.	.	-11.9%[59 µM]
Nc1ccc2nc(-c3cccc(-c4nc5ccc(N)cc5[nH]4)n3)[nH]c2c1	44.7µM*	?	25.1µM*	31.6µM*	.	11.2µM*
S=c1nc(-c2ccccc2)n(Cc2ccco2)c2c1CCCC2	.	.	-4.3%	-20.6%	-0.8%	?
SMILES	JMJD2A Tudor	HP1b chromo inh	BAZ2B inh	Sfp PPTase inh	L3MBTL1 inh	G9a inh
O=S(=O)(c1cccc(-c2cn3cccnc3n2)c1)N1CCOCC1	-5.7%	32.0%	-1.6%	-4.2%	1.3%	35.5µM*
COc1ccc(C(=O)Nc2cc(C(C)=O)c(C)oc2=O)cc1	-5.6%	47.0%	-20.3%	?	.	35.5µM*
COc1cccc(CNc2ccc(F)c(Cl)c2)c1	25.8%	44.1%	?	3.6%	.	50.1µM*
Cc1ccc(CNC(=O)c2ccc(OCC(C)C)cc2)n1C	?	-1.9%	-30.8%	3.3%	.	44.7µM*
O=c1[nH]c2ccccc2c2ccc(Cl)cc12	-11.1%	36.8%	.	.	.	.
Cc1cc(C)c2nc(-c3ccccn3)cc(C(=O)NCCc3ccc(S(N)(=O)=O)cc3)c2c1	-16.8%	14.9%	9.4%	28.2µM*	.	35.5µM*
Cc1ccc(NC(=O)CCN2CCC(Cc3ccccc3)CC2)cc1	-15.1%	14.8%	5.8%	-3.1%	-2.4%[2.29 µM]	-8.1%[0.501 µM]
COc1ccc(C(=O)Nc2ncc3c(n2)CC(c2ccco2)CC3=O)cc1 (stereo unspecified)	-13.9%	11.7%	-22.6%	50.1µM*	-6.6%	?
CCCc1cc(=O)oc2cc(C)cc(OC(C)C(=O)NCc3ccncc3)c12 (stereo unspecified)	-10.3%	69.8%	-17.7%	22.7%	.	9.2%
CS(=O)(=O)N1CCC2(CCCN(C(=O)Nc3cccc(C#N)c3)C2)CC1	.	.	.	35.9%	.	-9.1%[12.7 µM]
CO/N=C(/C(=O)N[C@@H]1C(=O)N2C(C(=O)O)=CCS[C@H]12)c1cnc(N)s1	.	.	6.5%	79.4µM*	.	.
CN1CCc2cc3c(cc2C(=O)Cc2ccc4c(c2C1)OCO4)OCO3	.	.	.	0.9%	.	.
CN(C)c1ccc(C(c2ccc(N(C)C)cc2)c2ccc([N+](=O)[O-])cc2)cc1	10µM*	8.91µM*	6.31µM*	9.9%	28.2µM*	5.01µM*
Cn1c(=O)[nH]c(=O)c2c1nc(SCCC(=O)O)n2Cc1cccc(Br)c1	-20.5%	66.1%	-13.0%	-5.1%	-0.5%	35.5µM*
CCN1CCN(C(=O)c2ccc(N3CC4CC(C3)c3cccc(=O)n3C4)c([N+](=O)[O-])c2)CC1 (stereo unspecified)	-18.5%	17.9%	-13.9%	8.8%	.	56.2µM*
CCCCn1c(N)c(N(CCOC)C(=O)C2CC(=O)N(Cc3ccco3)C2)c(=O)[nH]c1=O (stereo unspecified)	1.0%	33.0%	-1.0%	.	7.0%	13.2%[12.7 µM]
Cc1ccccc1Cn1c(O)c(N=NC(=S)Nc2ccccc2F)c2ccccc21	?	?	?	12.4%	.	12.6µM*
COc1cccc(-c2nc(CCl)cs2)c1OC	50.1µM*	60.0%	?	1.4%	-3.0%	22.4µM*
COc1cc(/C=C2/C(=O)NN(c3cccc(Cl)c3)C2=O)cc(OC)c1O	50.1µM*	?	28.2µM*	-14.1%	-23.6%	14.1µM*
Cn1c(=O)c2c(nc(CN3CCN(Cc4ccccc4)CC3)n2Cc2ccc(Cl)cc2)n(C)c1=O	?	11.8%	-26.5%	10.9%	.	44.7µM*
O=C(CCc1n[nH]c(=O)[nH]c1=O)N/N=C/c1ccco1	-31.2%	18.7%	50.1µM*	4.6%	-6.3%	?
Nc1nc2c(c(=O)[nH]1)N(C=O)C(CNc1ccc(C(=O)NC(CCC(=O)O)C(=O)O)cc1)CN2 (stereo unspecified)	.	.	.	3.6%	.	-25.9%[2.33 µM]
CCN(CC)S(=O)(=O)c1cc(NC(=O)C(C)N(C)CC(=O)Nc2c(C)cccc2C)ccc1C (stereo unspecified)	-17.0%	25.2%	9.9%	10.3%	-10.2%	11.6%[59 µM]
